# According to PubChem BioAssay:
# A number with no mark means an inactive call. The source made the active and inactive calls.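 How the source made its calls, unless noted: active means duplicate-averaged activation above buffer control mean plus 5 SD of those controls; inactive means the rest.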
# What was measured:
# [1] = thallium flux activation in parental CHO cells, counter-screen for KCNQ1 potentiator project (AID 493006); details: parental CHO-K1 cells, FluxOR thallium flux, at 10 µM; hits give high values;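 on activation: fluorescence ratio of max minus min over baseline after K+ and Tl+ depolarization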
# [2] = target: Potassium voltage-gated channel subfamily KQT member 1 (Homo sapiens) (UniProt P51787); assay: KCNQ1 potassium channel potentiators, confirmation, FluxOR thallium flux, CHO cells, duplicates (AID 493007;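 active means potentiation averaged over duplicate wells exceeding buffer-only control mean by more than 3 SD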;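 on outcome: cells depolarized by a potassium plus thallium sulfate stimulus after compound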;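 on potentiation: 0% = buffer-only wells and 100% = R-L3 activator control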); details: KCNQ1 cell line, FluxOR thallium flux fluorescence, at 10 µM; hits give high values, % of reference activator effect, buffer zero
# [3] = target: Potassium voltage-gated channel subfamily KQT member 2 (Rattus norvegicus) (UniProt O88943); assay: rat KCNQ2 channel potentiation, selectivity assay for KCNQ1 potentiator project, KCNQ2-CHO-K1 cells (AID 493009;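 active means mean duplicate potentiation above the buffer control mean plus 5 SD of buffer wells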;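 further: assay conditions were tuned for KCNQ1 rather than KCNQ2 modulators; signal is max minus min fluorescence divided by baseline after thallium stimulus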); details: FluxOR thallium flux fluorescence, at 10 µM; hits give high values, scaled: buffer 0, activator control 100
# [4] = target: Potassium voltage-gated channel subfamily KQT member 1 (Homo sapiens) (UniProt P51787); assay: KCNQ1 channel current potentiators, confirmation, orthogonal assay for KCNQ1 potentiator project, IonWorks patch clamp, KCNQ1-CHO cells (AID 493184;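 active means current rise at least 3 SD above the untreated control mean in each of two repeat wells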;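 on current potentiation: percent change of the same well's current before compound addition so 0% = no change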); details: automated patch clamp current, at 10 µM; hits give high values
# Chain of Potassium voltage-gated channel subfamily KQT member 1 (Homo sapiens) (P51787 whole entry, looked up): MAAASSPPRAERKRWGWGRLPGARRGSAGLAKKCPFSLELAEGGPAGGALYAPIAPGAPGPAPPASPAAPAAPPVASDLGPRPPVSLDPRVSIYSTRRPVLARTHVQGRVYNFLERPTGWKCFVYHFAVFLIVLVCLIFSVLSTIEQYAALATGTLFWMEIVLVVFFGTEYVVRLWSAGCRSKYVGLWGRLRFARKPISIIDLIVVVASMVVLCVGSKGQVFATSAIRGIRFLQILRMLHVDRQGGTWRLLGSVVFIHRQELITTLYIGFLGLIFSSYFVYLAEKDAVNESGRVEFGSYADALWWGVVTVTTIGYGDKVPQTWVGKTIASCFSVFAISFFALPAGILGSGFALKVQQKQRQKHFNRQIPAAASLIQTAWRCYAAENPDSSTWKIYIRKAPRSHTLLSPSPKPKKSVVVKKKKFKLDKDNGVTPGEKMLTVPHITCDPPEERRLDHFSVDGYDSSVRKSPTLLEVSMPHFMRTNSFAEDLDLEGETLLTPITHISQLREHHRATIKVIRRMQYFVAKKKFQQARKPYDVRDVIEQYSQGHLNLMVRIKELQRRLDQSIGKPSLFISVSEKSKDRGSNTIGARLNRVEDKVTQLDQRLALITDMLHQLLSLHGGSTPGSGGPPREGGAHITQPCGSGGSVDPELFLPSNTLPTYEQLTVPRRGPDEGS
# Chain of Potassium voltage-gated channel subfamily KQT member 2 (Rattus norvegicus) (O88943 whole entry, looked up): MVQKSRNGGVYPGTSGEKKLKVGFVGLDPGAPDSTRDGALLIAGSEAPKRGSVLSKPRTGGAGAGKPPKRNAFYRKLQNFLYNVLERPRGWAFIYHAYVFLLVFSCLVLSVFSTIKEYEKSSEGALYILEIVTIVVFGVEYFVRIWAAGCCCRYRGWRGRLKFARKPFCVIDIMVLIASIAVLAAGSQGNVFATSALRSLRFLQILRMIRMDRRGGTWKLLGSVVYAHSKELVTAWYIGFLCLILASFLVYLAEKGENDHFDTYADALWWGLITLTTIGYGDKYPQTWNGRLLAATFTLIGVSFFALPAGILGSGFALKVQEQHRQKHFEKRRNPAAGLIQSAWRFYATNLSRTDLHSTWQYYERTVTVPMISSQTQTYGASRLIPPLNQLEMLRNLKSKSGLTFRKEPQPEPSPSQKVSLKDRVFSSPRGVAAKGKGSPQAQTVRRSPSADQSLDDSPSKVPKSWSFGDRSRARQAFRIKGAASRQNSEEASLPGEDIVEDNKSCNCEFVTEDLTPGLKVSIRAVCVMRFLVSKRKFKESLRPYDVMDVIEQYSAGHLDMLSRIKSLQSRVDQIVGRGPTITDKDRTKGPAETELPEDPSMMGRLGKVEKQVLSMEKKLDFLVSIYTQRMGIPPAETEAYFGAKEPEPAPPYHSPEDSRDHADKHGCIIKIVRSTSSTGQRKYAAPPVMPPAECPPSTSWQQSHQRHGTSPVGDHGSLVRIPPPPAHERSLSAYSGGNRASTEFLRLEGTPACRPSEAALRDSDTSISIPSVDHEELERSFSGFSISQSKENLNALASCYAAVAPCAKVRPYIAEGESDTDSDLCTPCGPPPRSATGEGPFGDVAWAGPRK
Compound,activation [1],potentiation [2],potentiation [3],outcome [4],outcome [1],outcome [2],outcome [3],current potentiation [4]
CON/C=N/C(=S)Nc1ncc(C(F)(F)F)cc1Cl,283% (active),87.5% (active),337% (active),inactive,,,,
CN1CCN(C=Nc2nc3ccccc3nc2N2CCCC2)CC1,,,,inactive,inactive,inactive,inactive,
CNC(=O)c1cc(-c2ccc(Cl)cc2)n(-c2ccccc2)n1,,,,inactive,inactive,inactive,inactive,
Cc1ccc2nc(NC(=S)NC(=O)c3cccs3)sc2c1,168% (active),66% (active),158% (active),inactive,,,,
COC(=O)c1ccc(NC(=S)NC(=O)c2c(Cl)cnn2C)cc1,142% (active),26% (active),,inactive,,,inactive,
Cc1cccc(NC(=S)N/N=C(\c2ccccc2)C(C)C)c1,,32% (active),152% (active),inactive,inactive,,,
Cc1cccc(-c2n[nH]c(=S)n2/N=C/c2cccs2)c1,138% (active),22.5% (active),149% (active),inactive,,,,
Oc1[nH]c2ccc(Br)cc2c1N=NC(=S)Nc1ccc(F)cc1,,43.5% (active),160% (active),inactive,inactive,,,
CCOC(=O)C(=NCC1CCCO1)NNc1ccccc1Cl (stereo not given),,,,inactive,inactive,inactive,inactive,
Cc1ccc(C(=O)CC(=O)COc2ccc(Cl)cc2C)cc1,,180% (active),209% (active),inactive,inactive,,,
Cc1cc(Cl)ccc1OCC(=O)N/N=C1\CC2C=CCC12 (stereo not given),,,,inactive,inactive,inactive,inactive,
CCN(CC)CCCNC(=O)c1[nH]c2ccccc2c1Sc1ccc(Cl)cc1,,73% (active),,,inactive,,inactive,29.6% (active)
COc1ccc(/C=N/N=C2/NC(=O)C(c3ccccc3)S2)c(OC)c1 (stereo not given),,,,inactive,inactive,inactive,inactive,
Cn1ncc([N+](=O)[O-])c1C(=O)N/N=C/c1ccc(F)cc1,,,,inactive,inactive,inactive,inactive,
CC1CCCCC1NC(=S)NC(=O)c1cccs1 (stereo not given),181% (active),100% (active),300% (active),inactive,,,,
CCN(C(=O)c1cc2cc3ccc(C)cc3nc2o1)c1ccc(OC)cc1,,,,inactive,inactive,inactive,inactive,
CN(C(=O)c1ccco1)c1nnc(-c2ccc(F)cc2)s1,,,,inactive,inactive,inactive,inactive,
CC(C)c1ccc(/C=N/n2c(COc3ccccc3)n[nH]c2=S)cc1,190% (active),512% (active),503% (active),inactive,,,,
Cc1ccc(CN2C(=O)CC(Nc3ccc(N4CCOCC4)cc3)C2=O)cc1 (stereo not given),,,,inactive,inactive,inactive,inactive,
O=C(NC(=S)Nc1nc2c(s1)CSc1ccccc1-2)c1ccccc1,170% (active),68.5% (active),147% (active),inactive,,,,
CSc1nc(C)c2c(n1)N(c1ccc(C(C)C)cc1)CC2,,,,inactive,inactive,inactive,inactive,
CSc1nc2sc3c(c2c(=S)[nH]1)CC(C)(C)OC3,528% (active),298% (active),652% (active),inactive,,,,
CCCOc1ccc(Cc2nc(N)nc(N)n2)cc1,,,,inactive,inactive,inactive,inactive,
COc1ccc(/C(O)=C2/C(=O)C(=O)N(CCCN(C)C)C2c2ccc(Cl)cc2)cc1OC (stereo not given),,,,inactive,inactive,inactive,inactive,

Compound,activation [1],potentiation [2],potentiation [3],outcome [4],outcome [1],outcome [2],outcome [3],current potentiation [4]
CC(C)CC(=O)NC(=S)Nc1nc(-c2cccc3ccccc23)cs1,,60% (active),156% (active),inactive,inactive,,,
CC(C)c1ccc(NC(=O)C2CC(=O)N=C(N)S2)cc1 (stereo not given),164% (active),41.5% (active),227% (active),inactive,,,,
O=c1cc(-c2ccccc2)nc2c(-c3ccccc3)c(C(F)(F)F)[nH]n12,626% (active),282% (active),591% (active),inactive,,,,
CCSc1nnc(NS(=O)(=O)c2ccc(OC)cc2)s1,,,,inactive,inactive,inactive,inactive,
CCC(NC(=O)CCc1nnc(-c2cc(C)on2)o1)C12CC3CC(CC(C3)C1)C2 (stereo not given),,,,inactive,inactive,inactive,inactive,
Cc1cccc(C(=O)Nc2ccccc2C(=O)NCc2cccnc2)c1,,,,inactive,inactive,inactive,inactive,
COc1ccc(C(=O)CSc2nnc(NC(=O)C3CC(=O)N(c4cccc(OC)c4)C3)s2)cc1 (stereo not given),,,,inactive,inactive,inactive,inactive,
Cc1cc(N2CCN(C)CC2)nc2ccc(NC(=S)NCCCN3CCc4ccccc4C3)cc12,,,,inactive,inactive,inactive,inactive,
COc1ccc(Nc2nc(-c3sc(C)nc3C)cs2)c(OC)c1,,,,inactive,inactive,inactive,inactive,
CCOc1ccccc1NC(=O)C(=O)CC(=O)c1cccc(OC)c1,216% (active),87% (active),280% (active),inactive,,,,
CC1CCN(C(=S)NC(=O)c2cccc([N+](=O)[O-])c2)CC1,207% (active),41.5% (active),189% (active),inactive,,,,
CC1CCc2sc(-c3n[nH]c(=S)o3)cc2C1 (stereo not given),207% (active),30% (active),179% (active),inactive,,,,
COc1ccc2c(c1)c(=O)c(C(=O)O)c(-c1ccc3c(c1)OCO3)n2C,,,,inactive,inactive,inactive,inactive,
CC(C)(C)c1cc(C(=O)NNC(=O)c2ccc(C(F)(F)F)cc2)no1,,32% (active),161% (active),inactive,inactive,,,
Cc1[nH]n(-c2cccc3ccccc23)c(=O)c1/C=N/c1sc2c(c1C#N)CCC2,204% (active),122% (active),288% (active),inactive,,,,
O=c1[nH]cc(N=Cc2cc(Cl)cc(Cl)c2O)c(=O)[nH]1,188% (active),,,inactive,,inactive,inactive,
CCOC(=O)Cc1csc(NC(=O)CSc2nnnn2-c2ccc(C)cc2C)n1,,,,inactive,inactive,inactive,inactive,
COc1cccc(NC(=S)NCCN2CCOCC2)c1,156% (active),26% (active),162% (active),inactive,,,,
Cc1ccc(OCC(=O)NNC(=S)NC(=O)c2cccs2)c(C)c1,195% (active),76.5% (active),238% (active),inactive,,,,
C(=N\NC(=Nc1ccccc1)c1ccccn1)/c1ccccn1,,,,inactive,inactive,inactive,inactive,
CCOc1ccc(-c2noc(CCC(=O)NC3CCCC3)n2)cc1OC,,,,inactive,inactive,inactive,inactive,
CCOc1ccc2nc(N3C(=O)/C(=C/c4ccc(Cl)cc4)NC3=S)sc2c1,283% (active),143% (active),416% (active),inactive,,,,
Cc1ccc(-c2csc(NC(=S)NC(=O)c3ccco3)n2)cc1,180% (active),71% (active),164% (active),inactive,,,,
Cc1cccc(NC(=S)NNC(=O)c2csc3c2CCC(C)C3)c1 (stereo not given),193% (active),86% (active),248% (active),inactive,,,,

Compound,activation [1],potentiation [2],potentiation [3],outcome [4],outcome [1],outcome [2],outcome [3],current potentiation [4]
CNc1ccccc1C(=O)OC(C)C(=O)Nc1ccc(Cl)cn1 (stereo not given),,,,inactive,inactive,inactive,inactive,
Cc1ccc(NC2=C(NC(=O)c3ccccc3)C(=O)c3ccccc3C2=O)cc1Cl,,,,inactive,inactive,inactive,inactive,
CCc1nccn1S(=O)(=O)c1ccc2ccc(C)cc2c1,,,,inactive,inactive,inactive,inactive,
COC(=O)c1ccsc1NC(=O)CN1CCN(Cc2ccc3c(c2)OCO3)CC1,,,,inactive,inactive,inactive,inactive,
CC(=O)O[C@H]1CSC[C@H]1NC(=O)c1ccccc1,,,,inactive,inactive,inactive,inactive,
CC1C/C(=C/c2ccncc2)C(=O)/C(=C/c2ccncc2)C1 (stereo not given),,,,inactive,inactive,inactive,inactive,
O=C1C(C2=C(O)c3ccccc3C2=O)=Nc2ccccc21,225% (active),61% (active),238% (active),inactive,,,,
Cc1ccc(-c2nc3ccccc3o2)cc1NC(=S)NC(=O)c1cc2ccccc2o1,,21.5% (active),,inactive,inactive,,inactive,
CCOc1ccc(C2C(C#N)=C(N)N(c3sc4c(c3C#N)CCCC4)C3=C2C(=O)CCC3)cc1 (stereo not given),,,,inactive,inactive,inactive,inactive,
c1ccc2c(c1)CSc1sccc1C2=C1CCNCC1,,,,inactive,inactive,inactive,inactive,
CCCCCCCCCCCC(=O)NC(Cc1ccc(OC)c([N+](=O)[O-])c1)C(=O)O (stereo not given),372% (active),116% (active),349% (active),inactive,,,,
C#CC1(NC(=O)NCCCC)CCCCC1,,,,inactive,inactive,inactive,inactive,
O=C(NCc1ccccc1)/C(=C/c1ccccc1)NC(=O)c1ccco1,,,,inactive,inactive,inactive,inactive,
COc1ccc(/C=C2/SC(=S)N(NS(=O)(=O)c3ccccc3)C2=O)cc1,195% (active),84.5% (active),180% (active),inactive,,,,
COc1ccc(-n2cc(CNC3CCN(C)CC3)c(-c3cccc(F)c3)n2)cc1,142% (active),31% (active),,inactive,,,inactive,
Cc1cccc(CNC(=O)C2CCCN(c3nn4c(=O)cc(C)nc4s3)C2)c1 (stereo not given),,,,inactive,inactive,inactive,inactive,
COc1ccc(OC)c(-c2cc(C(=O)N3CCN(c4ccccc4)CC3)no2)c1,,,,inactive,inactive,inactive,inactive,
O=c1cc(N2CCc3ccccc32)[nH]c(=O)n1Cc1ccc(F)cc1,,,,inactive,inactive,inactive,inactive,
COCCn1cnc2c1c(=O)n(CC#N)c(=O)n2Cc1ccccc1,,,,inactive,inactive,inactive,inactive,
COc1cc2c(cc1OC)CN(C(=O)COc1ccccc1[N+](=O)[O-])CC2,,,,inactive,inactive,inactive,inactive,
CCOc1cc(CNc2ncnc3nc[nH]c23)ccc1OC,,,,inactive,inactive,inactive,inactive,
O=C(CCN1CCCCCC1)Nc1ccc(F)cc1,,,,inactive,inactive,inactive,inactive,
